# In PubChem BioAssay AID504660 (National Center for Advancing Translational Sciences (NCATS), 2011):
# Values joined by “and” are separate entries in the source; they are usually repeats but may differ in a detail not shown here. Equal values may be shown once. The whole screen tested about 360,000 compounds, of which about 3,700 (1%) were called active. Cut-off read from the data, not from the text of the source: active = activation above about 30%; inactive = the rest. The sample as a whole holds a higher share of actives than the screen did.
# Biological target: D(1A) dopamine receptor (Homo sapiens) (UniProt P21728)
# Test: Allosteric Agonists of the Human D1 Dopamine Receptor: qHTS; note: 0% is about no effect
# Settings: HEK293 T-REx D1 cells, calcium flux, agonist mode; at 2 µM; active compounds read high
# From the text: NIH Chemical Genomics Center [NCGC] NIH Molecular Libraries Probe Centers Network [MLPCN] MLPCN Grant: NS064831-01 Assay Submitter (PI): David Sibley Dopamine receptors (DARs) are involved in the etiology and/or therapy of a number of neuropsychiatric and endocrine disorders. For instance, all receptor-based antiparkinsonian drugs work via stimulating the D1 DAR subtype whereas all FDA-approved antipsychotic agents are antagonists of this receptor. […] There are three different types of allosteric modulators that we are seeking, two of which will stimulate or augment receptor signaling, allosteric agonists and potentiators, while the third, allosteric antagonists, will attenuate receptor signaling. The present primary screening assay measures compound agonism by tracking calcium flux in a […], inducible Hek293 Trex D1 cell line.
# Freshly passaged cells are plated in 1536 well black, clear bottom plates at a density of 4000 cells/well in 3 ul of complete media containing 1x tetracycline inducer. After an overnight incubation at […] in 5% CO2, cells are loaded with 2 ul of the no wash Calcium Assay Kit (ABD Bioquest) and incubated at room temperature for 30 to 90 minutes. Agonist read: A 10 cycle (1 second/cycle) baseline measurement is taken and then the FDSS online 1536 pintool delivers 23 nl of compound library (as well as dopamine controls) to the plate. The plate is measured for kinetically at 1 cycle/sec for 180 seconds and is considered to be the agonist portion of the assay (eg, compounds which activate a positive calcium response during this portion are flagged as potential agonists). Following the 180 second read, 1 ul of either an EC20 (positive modulation assay) or EC80 (negative modulation assay) is delivered by an onboard pipette head. Measurements are taken kinetically for an additional 180 seconds.
# Chain of D(1A) dopamine receptor (Homo sapiens) (P21728 whole entry, looked up): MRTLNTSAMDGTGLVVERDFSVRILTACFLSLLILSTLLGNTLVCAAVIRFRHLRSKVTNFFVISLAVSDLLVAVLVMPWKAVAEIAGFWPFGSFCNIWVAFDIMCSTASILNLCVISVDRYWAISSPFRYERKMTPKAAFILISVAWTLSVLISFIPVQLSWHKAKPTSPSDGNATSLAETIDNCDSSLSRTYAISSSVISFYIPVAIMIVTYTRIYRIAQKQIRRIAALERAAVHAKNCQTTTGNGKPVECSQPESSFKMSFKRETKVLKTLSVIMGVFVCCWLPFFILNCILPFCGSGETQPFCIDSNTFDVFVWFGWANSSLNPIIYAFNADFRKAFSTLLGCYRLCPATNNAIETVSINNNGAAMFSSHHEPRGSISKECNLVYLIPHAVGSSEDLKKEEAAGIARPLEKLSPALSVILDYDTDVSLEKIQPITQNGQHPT
row,Compound,activation
1,CCN(C(=O)Cn1cc(S(=O)(=O)N2CCN(c3ccccc3F)CC2)c2ccccc2c1=O)c1ccc(C)c(C)c1,11.2% (inactive)
2,CCn1cc(C(=O)NCc2ccccc2)c(=O)c2cc(S(=O)(=O)N3CCCCC3)ccc21,1.41% (inactive)
3,COc1ccc(-c2nc3nc(C)cc(C)n3c2Nc2c(C)cccc2C)cc1,7.65% (inactive)
4,Cc1ccc(NC(=O)Cn2c(=O)n(-c3ccccc3)c(=O)c3c4c(sc32)CCCC4)cc1,4.64% (inactive)
5,CCOC(=O)c1cc2c(=O)n3ccccc3nc2n(CC2CCCO2)c1=NC(=O)c1ccc(C(C)(C)C)cc1 (stereo not given),2.73% (inactive)
6,Cc1cc(C)nc(NC(=O)Nc2ccccc2C(F)(F)F)n1,7.87% (inactive)
7,N#Cc1c(-c2ccccc2)nc(SCc2cccc(C(F)(F)F)c2)[nH]c1=O,42.4% (active)
8,Cc1nc(-c2ccc(Cl)cc2)sc1C1(C)CC(c2ccccc2F)=NO1 (stereo not given),6.23% (inactive)
9,O=C(NCCc1ccccc1)c1ccc2c(c1)N(Cc1ccccc1)C(=O)c1ccccc1S2(=O)=O,5.9% (inactive)
10,COc1cccc(N=C2SC(C(=O)Nc3cccc(Cl)c3)CC(=O)N2C)c1 (stereo not given),25.2% (inactive)
11,Cc1ccc(O)c(NC(=O)c2cc(-c3ccc(F)cc3)no2)c1,-1.3% (inactive)
12,Cc1ccc(Cl)cc1N(C)C(=O)Cn1nc(Cc2cccnc2)c2ccccc2c1=O,3.19% (inactive)
13,CCOC(=O)c1cc2ccccc2nc1C,31.8% (active)
14,C=CCOc1ccc(/C=C/C(=O)OCC(=O)NC(C)c2ccc(F)cc2)cc1 (stereo not given),7.04% (inactive)
15,COc1ccc(CNC(=O)Cn2nnc(-c3ccc(S(C)(=O)=O)cc3)n2)cc1,-0.202% (inactive)
16,N=c1c2c(-c3ccccc3)c(-c3ccccc3)n(Cc3ccccc3)c2ncn1CCCO,112% (active)
17,COc1ccc(NC(C)=O)cc1NC(=O)CN1CCN(C2c3ccccc3-c3ccccc32)CC1,1.82% (inactive)
18,Cc1ccc(OCC(=O)Nc2ccc(OCc3cc(=O)n4c(C)csc4n3)cc2)cc1C,5.64% (inactive)
19,CCc1nnc(SCC(=O)Nc2cc(OC)ccc2OC)nc1CC,0.834% (inactive)
20,COc1ccc(C(=O)NC(=S)NNC(=O)c2c(-c3ccccc3)noc2C)cc1,86.2% (active)
21,CC(C)CC(NS(=O)(=O)c1ccc2c(c1)oc(=O)n2C)C(=O)NCc1ccccc1Cl (stereo not given),3.12% (inactive)
22,COc1ccc(C(=O)N2CCC(c3nc4ccccc4o3)CC2)cc1,0.0167% (inactive)

row,Compound,activation
1,Nc1nonc1-n1nnc(C(=O)N/N=C/c2ccc(Cl)cc2)c1-c1ccc2c(c1)OCO2,94.3% (active)
2,O=C(N/N=C/C=C/c1ccco1)c1cccs1,2.91% (inactive)
3,Cc1ccc2nc(COc3cccc(NC(=O)Nc4ccc(C)c(Cl)c4)c3)cc(=O)n2c1,-0.44% (inactive)
4,CC(NC(=O)COC(=O)c1ccc(Cl)cc1O)c1ccc(F)cc1 (stereo not given),40% (active)
5,Cn1nnnc1SCCCNCc1ccc(Cl)cc1,8.22% (inactive)
6,CN1CCN(C2(CNC(=O)COc3ccc(C(C)(C)C)cc3)CCCCC2)CC1,42.8% (active)
7,CCc1ccc(NC(=O)Cn2c(=O)n(CCC(=O)NCc3ccc4c(c3)OCO4)c(=O)c3ccccc32)cc1,-0.957% (inactive)
8,CCN(CC)S(=O)(=O)c1ccc2c(c1)N(CC(=O)NCC(C)c1ccccc1)C(=O)CO2 (stereo not given),4.4% (inactive)
9,Cc1cc(C)cc(NC(=O)C2CCCN2S(=O)(=O)c2cccc3cccnc23)c1 (stereo not given),34.7% (active)
10,COc1ccccc1CN1CCC(CNC(=O)c2cnn(-c3cccc(Cl)c3)c2C2CCN(C(=O)OC(C)(C)C)CC2)CC1,9.95% (inactive)
11,COC(=O)CC1=NN(c2ccccc2)C(=O)C1,31.5% (active)
12,c1ccc2c(NC3C4CC5CC(C4)CC3C5)nc(N3CCOCC3)nc2c1 (stereo not given),38.3% (active)
13,Cc1cc(C(=O)NC2CCN(Cc3ccccc3)CC2)n[nH]1,1.69% (inactive)
14,CCSc1nsc(NC(=O)Nc2cccc(C(C)=O)c2)n1,29.4% (inactive)
15,N#Cc1nc(Nc2cc(F)cc(Cl)c2)nc(NC2CCCC2)n1,11.1% (inactive)
16,Cc1ccccc1CNC(=O)CCCn1nc(C)c2sc3ccccc3c2c1=O,5.39% (inactive)
17,Cn1nc(-c2ccccc2)c(CO)c1Sc1ccccc1,2.17% (inactive)
18,COc1ccc(NC(=O)C2CCCN(S(=O)(=O)c3c(C)[nH]c(=O)[nH]c3=O)C2)c(OC)c1 (stereo not given),3.17% (inactive)
19,COc1ccc(Cl)cc1N(C)C(=O)c1cc2c(=O)oc3ccc(C)cc3c2s1,1.68% (inactive)
20,O=C(Nc1ccccc1)N1CCN(C2c3ccccc3-c3ccccc32)CC1,35.4% (active)
21,C=CCn1c(=N)n(CC(O)COc2ccc(OC)cc2)c2ccccc21 (stereo not given),40.4% (active)
22,CCn1cc(C(=O)NCc2ccc(C)cc2)c(=O)c2cc(S(=O)(=O)N3CCc4ccccc4C3)ccc21,-1.37% (inactive)

row,Compound,activation
1,Cc1ccc(S(=O)(=O)N2CCCCC2)cc1NC(=O)c1cccnc1,4.22% (inactive)
2,COc1cccc2c1cc1c(=O)n(CC(=O)N3CCN(c4cccc(Cl)c4)CC3)nc(C)n12,-0.0969% (inactive)
3,CCOC(=O)/C(C#N)=C\c1c(C)cc(C)c(COC(C)=O)c1C,0.226% (inactive)
4,COc1ccccc1CNC(=O)c1ccc(CS(=O)(=O)c2ccccc2)o1,30.2% (active)
5,CCOc1ccc(CN2CCN(Cc3c[nH]c4ccccc34)CC2)cc1,33.4% (active)
6,CNCC[C@H](Oc1ccc(C(F)(F)F)cc1)c1ccccc1,111% (active)
7,O=C(NCCCN1CCN(c2ccc(F)cc2)CC1)Nc1ccc([N+](=O)[O-])cc1,32.8% (active)
8,O=C(Cn1nc(Cc2cccnc2)c2ccccc2c1=O)NCC1COc2ccccc2O1 (stereo not given),0.536% (inactive)
9,CC1CCN(S(=O)(=O)c2ccc3c(c2)N(CC(=O)NCCc2ccccc2)C(=O)CO3)CC1,1.33% (inactive)
10,Cc1cc(C(F)(F)F)c(C#N)c(SCC(=O)NC2CC2)n1,2.38% (inactive)
11,Cc1cccc(CN2CCC(CNC(=O)Nc3ccc(F)c(Cl)c3)CC2)c1,42.5% (active)
12,CCOC(=O)C1CCN(c2ncnc3c2c(-c2ccccc2)cn3-c2cccc(C)c2)CC1,-1.59% (inactive)
13,CC(NC(=O)Cn1cc(C(F)(F)F)cc(Cl)c1=O)c1ccccc1 (stereo not given),-0.532% (inactive)
14,Cc1c2cnn(-c3ccccc3)c(=O)c2c(C)n1C(C)C(=O)Nc1ccc(Br)cc1F (stereo not given),34.5% (active)
15,COc1cccc(C(=O)NNC(=O)/C=C/c2ccccc2)c1,1.13% (inactive)
16,Cc1ccccc1Nc1c(-c2ccccc2)nc2ncccn12,-0.718% (inactive)
17,COCC(C)NS(=O)(=O)c1ccc(N2CCCCS2(=O)=O)cc1 (stereo not given),3.35% (inactive)
18,O=C(c1ccc(F)cc1)n1c(=S)nc2ccccn21,2.37% (inactive)
19,Cc1cccc(C)c1Nc1c(-c2ccccc2O)nc2ncccn12,-0.792% (inactive) and 1.73% (inactive)
20,Cc1ccc(NC(=O)CN2C(=O)C(c3ccc(F)cc3)=NC23CCCCCC3)c(C)c1,7.18% (inactive)
21,CCCCCN(C(=O)NC(=O)Nc1ccccc1C)S(C)(=O)=O,4.03% (inactive)
22,COc1ccc(C(=O)Nc2onc3c2CCCC3)cc1,-1.07% (inactive)

row,Compound,activation
1,CCOc1ccccc1CNCc1c(C(=O)O)c(C)n(Cc2ccc(C)cc2)c1C,3.68% (inactive)
2,Cc1c(C(=O)NCc2ccccc2Br)oc2ccc3c(c12)C(=O)CC(C)(C)O3,5.52% (inactive)
3,COc1cc(NC(=O)Cn2c(=O)n(Cc3ccco3)c(=O)c3oc4ccccc4c32)cc(OC)c1,-0.131% (inactive)
4,COc1ccccc1S(=O)(=O)c1c(C)cc(C)[nH]c1=O,3.01% (inactive)
5,CC(=O)c1ccc(NC(=O)c2nc(-c3ccc(C)cc3)n3c2CCCCC3)cc1,2.3% (inactive)
6,Cc1cc2oc(C(=O)N(Cc3ccc(Cl)cc3)Cc3ccco3)c(C)c2cc1Cl,18.5% (inactive)
7,Cc1ccc(C)c(NC(=O)C2CCCN(S(=O)(=O)c3cn(C)cn3)C2)c1 (stereo not given),-0.383% (inactive)
8,Cc1c(NC(=O)CCCOc2ccccc2)cccc1[N+](=O)[O-],0.0331% (inactive)
9,CCOc1ccc(Nc2oc(/C=C/c3ccc(F)cc3)nc2C#N)cc1,-0.316% (inactive)
10,CN(C)c1ccc(C(CNS(=O)(=O)c2cc(F)ccc2F)N2CCOCC2)cc1 (stereo not given),5.52% (inactive)
11,Cn1c(=O)c2c(nc(SCC(=O)Nc3ccc(F)cc3)n2Cc2ccc(Cl)cc2)n(C)c1=O,-0.966% (inactive)
12,CCOc1ccccc1CNC(=O)c1ccc2c(c1)nc1n2CCC(C)C1 (stereo not given),-0.796% (inactive)
13,COc1cc(OC)c(N2CC(C(=O)Nc3cc(Cl)ccc3N3CCOCC3)CC2=O)cc1Cl (stereo not given),6.25% (inactive)
14,COc1ccc2cc(-c3nc(Cl)c4c5c(sc4n3)CC(C)CC5)c(=O)oc2c1 (stereo not given),8.22% (inactive)
15,C/C(=C/c1ccccc1)C(=O)N1CCN(c2ccccc2)CC1,0.356% (inactive)
16,CCOC(=O)c1cc2c(=O)n3ccccc3nc2n(CCCOC)c1=NC(=O)C(C)Oc1ccccc1 (stereo not given),-0.224% (inactive)
17,CCOc1cccc2cc(-c3cn4c(n3)sc3cc(C)ccc34)c(=O)oc12,0.779% (inactive)
18,CCOC(=O)c1ccc(NC(=O)CCS(=O)(=O)c2ccc(C)cc2)cc1,1.55% (inactive)
19,COc1ccc(CCNC(=O)C2CCCN(Cc3nc(-c4cccc(Cl)c4)oc3C)C2)cc1OC (stereo not given),19.6% (inactive)
